Out of some 59,000 compounds screened, fewer than 10 were called active. The rule behind the calls is not given here. Only a sample is shown.

This note sets out measurements from PubChem BioAssay AID592 (National Center for Advancing Translational Sciences (NCATS), 2007).

The nature of the experiment: qHTS Assay for Spectroscopic Profiling in A647 Spectral Region. The following applies: Compound fluorescence, A647 channel (570/671 nm), Tris buffer; hits give high values. The source says: NIH Molecular Libraries Screening Centers Network [MLSCN] NIH Chemical Genomics Center [NCGC] […] Occasionally, the artifactual effect may originate from the compounds own spectral or other biophysical properties which generally tend to track its assay concentration. Pre-screening/profiling the library with respect to the compounds spectral properties should help one exclude false positives early on. While the most informative fluorescent profiling data set is obtained by performing a full excitation and emission scan of each well by using a monochromator-based plate reader, such an approach is practical only on a very limited scale as scanning each well requires long time. An alternative approach, applied here, is to perform plate reader scans using selected excitation and emission wavelength pairs to generate a multidimensional relational database that correlates compound concentration and the respective relative fluorescence intensity at a given wavelength set. A standard curve of Alexa 647 (A647) present on each plate as six-point concentration series, was used to compute a normalized fluorescence response, termed dye-equivalent concentration, for each compound at each concentration.
NCGC Assay Protocol Summary: Buffer: 100 mM Tris buffer, pH 8.0 Dye standard plate: The wells in columns 1 through 4 of a Kalypsys polypropylene 1536-well compound plate were filled with standard solutions of fluorophore corresponding to the spectral region of interest. Solutions of A647 were placed in the following wells: AC1, AD1: 3 mM, AC2, AD2: 300 uM, AC3, AD3: 30 uM, AC4, AD4: zero (DMSO), AE1, AF1: 3 uM, AE2, AF2: 900 nM, AE3, AF3: 300 nM, AE4, AF4: zero (DMSO). Assay Steps: Six uL of buffer were dispensed to 1536-well Greiner black plates. Compounds and dye standards (23 nL) were transferred via Kalypsys PinTool. The plates were incubated for 15 min at room temperature, and then read on ViewLux (Perkin-Elmer) High-throughput CCD imager using 570 nm and 671 nm excitation and emission filter set. Keywords: NIH Roadmap, MLSCN, MLI, MLSMR, qHTS, NCGC, A647, A-647, Fluorescent Profiling.
Background: qHTS replaces the single test concentration by a dilution series.
In the case of `CC(=O)/C(=N\N=C(N)N)c1ccccc1`, the max dye-equivalent concentration was 1 nM (inactive).

As for `Clc1ccc(Cc2nn3c(-c4ccncc4)nnc3s2)cc1`, the max dye-equivalent concentration is 4 nM (inactive).

As to `CCc1cc(Br)ccc1NC(=O)C1CCCO1` (stereo not given), the max dye-equivalent concentration is 19 nM (inactive).

In the case of `CCCS(=O)(=O)Nc1c(C(=O)O)[nH]c2ccccc12`, the max dye-equivalent concentration is 1 nM (inactive).

As for `CCCCSc1nnc(-c2ccc(C)cc2)o1`, the max dye-equivalent concentration is 5.1 nM (inactive).

In the case of `CCOC(=O)c1oc2ccccc2c1NC(=O)c1cccs1`, the max dye-equivalent concentration was 5.6 nM (inactive).

Take `CCCS(=O)(=O)N1CCCC(C(=O)N2CCN(c3ccccc3)CC2)C1` (stereo not given): the max dye-equivalent concentration was 1 nM (inactive).

Turning to `COc1ccc(CN2CN(C(C)C)CSC2=S)cc1`, the max dye-equivalent concentration was 1 nM (inactive).

Turning to `COc1ccc(-c2cc3n(n2)CCc2nc4ccccc4n2-3)cc1`, the max dye-equivalent concentration is 1 nM (inactive).

Take `O=C1c2oc3ccc(Br)cc3c(=O)c2C(c2cccc(F)c2)N1CCO` (stereo not given): the max dye-equivalent concentration is 3.9 nM (inactive).

For `Cc1cc(N2CCCCC2)nc2ccc(Cc3ccc4nc(N5CCCCC5)cc(C)c4c3)cc12`, the max dye-equivalent concentration was 3.4 nM (inactive).

In the case of `O=C(NC1CC2CCCC(C1)N2C(=O)N1CCCCC1)C1CCCCC1` (stereo not given), the max dye-equivalent concentration is 31 nM (inactive).

For `CCCCOc1ccccc1/C=c1/sc2nc(-c3oc4ccccc4c3C)nn2c1=O`, the max dye-equivalent concentration is 22 nM (inactive).

Consider `COc1ccccc1N1CCN(C(=O)Cn2nnc(-c3cccs3)n2)CC1`, for which the max dye-equivalent concentration is 1 nM (inactive).

As to `COc1ccccc1CNc1ncnc2ccc(-c3ccc4c(c3)OCO4)cc12`, the max dye-equivalent concentration is 31 nM (inactive).

For `Cn1c(NC(=O)c2ccco2)c(-c2ccccc2Cl)c(=O)c2ccccc21`, the max dye-equivalent concentration was 1 nM (inactive).

`NC(=S)c1ccc(C(N)=S)o1`: the max dye-equivalent concentration was 5.7 nM (inactive).

`c1ccc(-c2nnc3n2NC(c2ccc4c(c2)OCO4)S3)cc1` (stereo not given): the max dye-equivalent concentration was 12 nM (inactive).

Turning to `O=C(CCc1ccccc1)Nc1ccc(NC(=O)C2CC2)nc1`, the max dye-equivalent concentration was 45 nM (inactive).

With `COC(=O)c1ccc(NCC(=O)c2ccccc2)cc1`, the max dye-equivalent concentration was 1.7 nM (inactive).
